# Test results published in PubChem BioAssay.
# Calls of active or inactive are those of the source.
# Experiments:
# [1] = optical density shifts of acrAB sulA E. coli – strain DRC41, OD650, 48 h, E. coli filamentation inducer project, primary screen (AID 1152); conditions: higher = more signal, called active from +8 up or from −8 down;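 note: E. coli MC1000 strain DRC41 lacking acrAB efflux pump and sulA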
# [2] = probe aLefty1 binding on compound microarray – biochemical, small-molecule microarray, 635/667 nm fluorescence, primary screen (AID 1153); conditions: higher = more signal;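 note: score merges spot fluorescence with signal-to-noise ratio from the scanned slide images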
# [3] = plasmodial surface anion channel blockers, osmotic lysis – cell-based, P. falciparum Indochina, OD700, 1 h, primary screen (AID 1154); conditions: P. falciparum Indochina infected RBC osmotic lysis, higher = more signal, called active from +8 up or from −8 down
# [4] = plasmodial surface anion channel blockers, osmotic lysis – cell-based, P. falciparum Indochina, OD700, 2 h, primary screen (AID 1155);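 note: lysis reports solute entry through the parasite surface anion channel PSAC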; conditions: P. falciparum Indochina infected erythrocytes, higher = more signal, called active from +8 up or from −8 down
# [5] = changes in parasitized red cell lysis, either direction – P. falciparum Indochina, OD700, 3 h, PSAC antagonist project, primary screen (AID 1156); conditions: P. falciparum-infected erythrocytes, osmotic lysis, higher = more signal, called active from +8 up or from −8 down
# [6] = plasmodial surface anion channel blockers, osmotic lysis – cell-based, P. falciparum Indochina, OD700, 18 h, primary screen (AID 1157); conditions: P. falciparum Indochina infected erythrocytes, osmotic lysis OD700, 18 h; higher = more signal, called active from +8 up or from −8 down
# [7] = S6 kinase pathway phospho-S6 level changes – cell-based, A549, cytoblot, luminescence, serum-stimulated, primary screen (AID 1158); conditions: 5 h, higher = more signal;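 note: serum-stimulated A549 lung adenocarcinoma cells; signal is phosphorylated S6 detected by cytoblot immunostaining with HRP secondary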
# [8] = target: NADPH oxidase 2 (Homo sapiens) (UniProt P04839); assay: compounds shifting NOX2 Amplex Red fluorescence – cell-based, HEK293-NOX2, PMA-stimulated, NOX inhibitor project, primary screen (AID 1159); conditions: 45 min, higher = more signal, called active from +8 up or from −8 down; note: test concentration not given here
# Sequence of NADPH oxidase 2 (Homo sapiens) (P04839 whole entry, looked up): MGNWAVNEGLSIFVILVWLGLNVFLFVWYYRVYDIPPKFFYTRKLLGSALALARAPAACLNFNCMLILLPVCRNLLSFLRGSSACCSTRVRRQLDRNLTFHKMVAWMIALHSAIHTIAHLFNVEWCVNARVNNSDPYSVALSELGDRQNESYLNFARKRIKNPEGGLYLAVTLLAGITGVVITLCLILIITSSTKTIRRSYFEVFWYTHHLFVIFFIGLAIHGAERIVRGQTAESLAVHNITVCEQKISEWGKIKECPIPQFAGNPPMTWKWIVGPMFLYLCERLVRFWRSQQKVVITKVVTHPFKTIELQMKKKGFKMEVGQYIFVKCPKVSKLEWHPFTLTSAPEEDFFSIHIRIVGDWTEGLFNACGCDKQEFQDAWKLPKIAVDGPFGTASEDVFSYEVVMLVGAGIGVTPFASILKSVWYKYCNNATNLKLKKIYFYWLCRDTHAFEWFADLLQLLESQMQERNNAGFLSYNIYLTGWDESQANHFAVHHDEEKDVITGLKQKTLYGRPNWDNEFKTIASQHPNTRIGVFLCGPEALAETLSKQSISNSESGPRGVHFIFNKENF
# [9] = target: NADPH oxidase 4 (Homo sapiens) (UniProt Q9NPH5); assay: compounds shifting NOX4 Amplex Red fluorescence – cell-based, HEK293-NOX4, tetracycline-induced, NOX inhibitor project, primary screen (AID 1160); conditions: HEK293-NOX4, Amplex Red H2O2 fluorescence, 45 min; higher = more signal, called active from +8 up or from −8 down
# Sequence of NADPH oxidase 4 (Homo sapiens) (Q9NPH5 whole entry, looked up): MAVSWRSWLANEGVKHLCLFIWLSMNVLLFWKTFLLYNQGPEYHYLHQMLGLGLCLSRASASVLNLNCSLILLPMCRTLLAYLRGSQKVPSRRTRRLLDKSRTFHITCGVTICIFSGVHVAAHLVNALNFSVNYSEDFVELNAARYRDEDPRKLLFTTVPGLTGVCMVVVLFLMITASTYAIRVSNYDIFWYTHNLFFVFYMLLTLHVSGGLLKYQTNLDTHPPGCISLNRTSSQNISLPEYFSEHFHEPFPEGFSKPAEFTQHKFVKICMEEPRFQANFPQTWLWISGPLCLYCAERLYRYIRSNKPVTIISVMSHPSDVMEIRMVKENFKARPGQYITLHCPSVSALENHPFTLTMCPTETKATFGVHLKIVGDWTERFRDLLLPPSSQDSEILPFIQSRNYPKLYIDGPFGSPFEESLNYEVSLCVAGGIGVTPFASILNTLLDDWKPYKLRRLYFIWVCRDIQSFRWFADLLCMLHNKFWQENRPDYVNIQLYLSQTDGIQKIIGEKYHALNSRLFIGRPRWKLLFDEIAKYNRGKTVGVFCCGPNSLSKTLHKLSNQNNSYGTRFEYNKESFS
# [10] = target: NADPH oxidase 5 (Homo sapiens) (UniProt Q96PH1); assay: compounds shifting NOX5 Amplex Red fluorescence – cell-based, HEK293-NOX5, NOX inhibitor project, primary screen (AID 1161); conditions: HEK293-NOX5, ionomycin, 45 min, higher = more signal
# Sequence of NADPH oxidase 5 (Homo sapiens) (Q96PH1 whole entry, looked up): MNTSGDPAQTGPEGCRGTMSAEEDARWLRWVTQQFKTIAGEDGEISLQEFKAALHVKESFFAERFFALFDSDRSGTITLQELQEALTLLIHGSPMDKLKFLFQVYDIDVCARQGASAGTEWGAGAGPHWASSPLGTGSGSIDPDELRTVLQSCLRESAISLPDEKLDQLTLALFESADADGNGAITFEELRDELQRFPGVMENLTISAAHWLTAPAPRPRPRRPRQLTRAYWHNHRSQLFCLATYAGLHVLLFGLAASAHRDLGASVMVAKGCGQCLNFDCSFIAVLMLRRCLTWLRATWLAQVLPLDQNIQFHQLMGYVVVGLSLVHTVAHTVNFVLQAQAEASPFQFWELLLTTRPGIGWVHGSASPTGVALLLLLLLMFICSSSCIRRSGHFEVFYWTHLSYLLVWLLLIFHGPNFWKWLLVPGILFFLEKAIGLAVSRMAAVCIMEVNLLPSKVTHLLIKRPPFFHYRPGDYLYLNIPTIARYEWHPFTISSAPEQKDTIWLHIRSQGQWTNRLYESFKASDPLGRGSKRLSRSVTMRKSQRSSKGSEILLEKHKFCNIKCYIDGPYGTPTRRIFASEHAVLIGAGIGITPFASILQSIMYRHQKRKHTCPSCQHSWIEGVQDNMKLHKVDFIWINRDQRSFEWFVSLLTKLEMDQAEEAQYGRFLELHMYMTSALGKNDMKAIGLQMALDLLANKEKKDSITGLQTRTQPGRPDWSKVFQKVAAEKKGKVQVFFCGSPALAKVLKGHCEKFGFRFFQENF
# [11] = compound effects on lung adenocarcinoma cell viability – A549, calcein-AM fluorescence, 48 h, basal, profiling panel (AID 1162); conditions: higher = more signal; note: test concentration not given here
# [12] = compound effects on differentiated 3T3-L1 adipocyte viability – cell-based, 3T3-L1 adipocytes, calcein-AM fluorescence, 48 h, basal, profiling panel (AID 1163); conditions: 3T3-L1 adipocytes viability, higher = more signal; note: test concentration not given here
# [13] = compound effects on hepatocellular carcinoma cell viability – HepG2, calcein-AM fluorescence, 48 h, basal, profiling panel (AID 1164); conditions: higher = more signal; note: test concentration not given here
# [14] = compound effects on multiple myeloma cell viability – MM1S, calcein-AM fluorescence, 48 h, basal, profiling panel (AID 1165); conditions: higher = more signal; note: test concentration not given here
# [15] = calcein-AM signal in unstimulated myeloma cells – cell-based, calcein-AM fluorescence, 48 h, PK04 Diversity Set, profiling panel (AID 1166); conditions: RPMI8226 myeloma viability, higher = more signal;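 note: cells grown under basal conditions without added stimulus; test concentration not given here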
# [16] = JC-1 mitochondrial signal, unstimulated HepG2 cells – cell-based, JC-1 fluorescence, 24 h, 100 nL compound, profiling panel (AID 1167); conditions: HepG2 mitochondrial potential, higher = more signal; note: test concentration not given here
# [17] = JC-1 mitochondrial signal, unstimulated adipocytes – cell-based, JC-1 fluorescence, 3T3-L1 adipocytes, 24 h, 100 nL compound, profiling panel (AID 1168); conditions: JC-1 mitochondrial fluorescence, higher = more signal, called active from +8 up or from −8 down; note: test concentration not given here
# [18] = JC-1 mitochondrial signal, unstimulated myeloma cells – cell-based, JC-1 fluorescence, RPMI8226, 24 h, 100 nL compound, profiling panel (AID 1169); conditions: JC-1 mitochondrial potential fluorescence, higher = more signal; note: test concentration not given here
# [19] = JC-1 mitochondrial signal, unstimulated MM1S myeloma – cell-based, JC-1 fluorescence, 24 h, 100 nL compound, profiling panel (AID 1170); conditions: MM1S mitochondrial potential, higher = more signal; note: test concentration not given here
# [20] = resazurin metabolic signal in A549 cells – cell-based, resazurin fluorescence, 24 h, PK04 Diversity Set, profiling panel (AID 1171); conditions: A549 viability, higher = more signal, called active from +8 up or from −8 down; note: test concentration not given here
SMILES,z-score [1],composite z-score [2],z-score [3],z-score [4],z-score [5],z-score [6],z-score [7],z-score [8],z-score [9],z-score [10],z-score [11],z-score [12],z-score [13],z-score [14],z-score [15],z-score [16],z-score [17],z-score [18],z-score [19],z-score [20]
COCCCNC(=O)[C@@]1(c2ccc([N+](=O)[O-])cc2)CC(=O)N(C(C)C)[C@@H]1c1ccc(CO)cc1,0.569 (inactive),0.125,0.481 (inactive),-0.135 (inactive),-0.288 (inactive),-0.0629 (inactive),0.361,-0.635 (inactive),0.726 (inactive),-0.0684,1.12,1.22,0.603,0.105,0.243,-0.0251,-0.612 (inactive),-0.795,-1.28,0.985 (inactive)
COc1ccc([Si](C)(C)[C@H]2[C@H](CCO)O[C@@]3(C(=O)N(Cc4ccccc4)c4ccc(N5C(=O)c6ccccc6Oc6ccccc65)cc43)[C@@H]2C)cc1,0.503 (inactive),0.121,3.46 (inactive),1.45 (inactive),0.354 (inactive),1.19 (inactive),0.314,-1.35 (inactive),1.42 (inactive),0.269,-1.01,0.271,-3.26,-1.7,-3.51,0.0091,-0.404 (inactive),-0.896,-1.53,-2.28 (inactive)
CC(C)C(=C=CC[C@H](O)c1cccc(OCCO)c1)CCO,1.09 (inactive),-0.116,1.77 (inactive),-1.04 (inactive),-1.42 (inactive),-1.95 (inactive),0.28,-0.24 (inactive),0.17 (inactive),-1.29,0.211,0.786,0.401,0.214,0.292,0.434,-0.599 (inactive),0.6,-0.373,1.21 (inactive)
CC(C)[C@H]1NC(=O)[C@@]23C(=O)N[C@@H](Cc4ccccc4)C2[C@H](C)[C@@]2(C)O[C@H]2C3/C=C/C/C=C\CNC(=O)[C@H](Cc2ccccc2)NC1=O (stereo not given in full),-0.306 (inactive),0.284,1.48 (inactive),0.491 (inactive),0.137 (inactive),0.476 (inactive),-0.324,0.155 (inactive),1.05 (inactive),1.1,0.716,-0.144,0.42,-1.08,-1.39,0.5,-0.769 (inactive),-0.132,0.623,-0.739 (inactive)
CCOC(=O)C[C@H]1[C@H](OC(=O)c2ccccc2-c2ccccc2)[C@@H](NC(=O)c2ccccc2)c2cc(OCCCO)ccc2N1C(=O)c1ccccc1,-1.13 (inactive),-0.0547,1.61 (inactive),0.0478 (inactive),1.11 (inactive),0.256 (inactive),-0.133,0.418 (inactive),0.884 (inactive),0.838,-0.164,-0.603,-0.56,-0.162,-0.559,-0.127,-0.0812 (inactive),-0.485,0.318,-0.336 (inactive)
CN(C)C(=O)[C@@]1(Cc2ccccc2)COC(c2ccc(OCCCO)cc2)=N1,1.54 (inactive),-0.57,20.9 (active),3.73 (inactive),2.46 (inactive),1.09 (inactive),0.0912,-1.26 (inactive),0.108 (inactive),-1.21,0.0581,-0.538,-0.0485,-1.22,0.726,-0.455,-0.384 (inactive),0.0953,-1.17,-0.193 (inactive)
CC(C)C[C@@H]1NC(=O)CNC(=O)[C@@]23C(=O)N[C@@H](Cc4ccccc4)C2[C@H](C)[C@@]2(C)O[C@H]2C3/C=C/C/C=C\CNC1=O (stereo not given in full),-0.455 (inactive),-0.0265,0.349 (inactive),-0.262 (inactive),0.183 (inactive),-0.16 (inactive),-0.0425,0.217 (inactive),1.1 (inactive),0.149,-0.692,0.404,-0.262,0.0565,-0.939,-0.513,0.00154 (inactive),-0.385,-0.181,0.547 (inactive)
COc1cc(NN2C(C(O)c3ccccc3)C=CC3C(=O)N(C)C(=O)C32)cc(OC)c1OC (stereo not given),-1.05 (inactive),0.0455,0.758 (inactive),0.34 (inactive),1.21 (inactive),-0.447 (inactive),1.44,-3.07 (inactive),-5.77 (inactive),-6.19,-0.209,0.68,-0.131,-1.34,-0.589,-0.944,0.215 (inactive),-0.413,-1.54,-1.52 (inactive)
